# Source: PubChem
# BCR signal inh = inhibitors of chronic active B-cell receptor signaling; ABC-DLBCL IkBa-CBG/CBR reporter, luminescence ratio, 4 h; Potency, µM (doses to about 46.1 µM), for the others: top-dose activity change, negative = inhibition, most hits filed as inhibitors; hit rate 0.05% among 340,000; AID 493014; active = well fitted inhibition curve with a large enough effect in the signal ratio, with a control signal flat, not every such curve was filed as active; inconclusive = small, poorly fitted or top-dose-only effect, or effect the other way, or a change in a side signal; the % refers to the signal ratio;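 also: potency is read from the fitted curve at half-maximal effect; plate controls were basal doxycycline-induced cells for no effect and cells given 10 µM MG132 for full effect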
#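 Doxycycline induced both beetle luciferases in TMD8 lymphoma cells; IKK-driven degradation limits the IkappaBalpha-fused green signal, while red luminescence normalises for cell number and nonspecific effects. Compounds tested up to 46 uM, 4 hrs.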
# D1 antag = blocks dopamine activation of the human D1 receptor; P21728; HEK293 TREx D1 cells, calcium flux, dopamine EC80; active compounds read low; activity change, negative = inhibition, % at 10 µM; hit rate 3.2% among 360,000; AID 504652; in the data active = activity change below about -30%; also: % is scaled to controls: 0 for no effect and ±100 for the full control effect
# Target sequence (P21728 whole entry, looked up): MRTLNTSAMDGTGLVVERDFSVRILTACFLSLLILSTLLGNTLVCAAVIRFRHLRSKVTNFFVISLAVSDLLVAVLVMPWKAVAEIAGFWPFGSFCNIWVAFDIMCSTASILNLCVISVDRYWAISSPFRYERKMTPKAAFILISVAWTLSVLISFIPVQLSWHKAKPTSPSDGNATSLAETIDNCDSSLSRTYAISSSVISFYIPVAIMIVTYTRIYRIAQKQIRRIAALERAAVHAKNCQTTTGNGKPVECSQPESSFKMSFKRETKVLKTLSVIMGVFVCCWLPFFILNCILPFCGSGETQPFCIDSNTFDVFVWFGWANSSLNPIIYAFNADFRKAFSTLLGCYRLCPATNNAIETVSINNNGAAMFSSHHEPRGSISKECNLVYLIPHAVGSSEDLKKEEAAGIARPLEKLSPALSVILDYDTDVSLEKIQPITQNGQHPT
#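 Cells carrying a force-coupled, tetracycline-inducible human D1 receptor report calcium flux. Each well gets a 10 s baseline, compound with 180 s monitoring, then an EC80 dopamine stimulus with a second 180 s kinetic read.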
# D1 ag = human D1 receptor agonism; activation, % at 2 µM; AID 504660; HEK293 T-REx D1 cells, calcium flux, agonist mode; P21728; hit rate 1% among 360,000; in the data active = activation above about 30%; also: 0% is about no effect
#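 Tetracycline-induced HEK293 TREx D1 cells, force-coupled to calcium signalling, were dye-loaded with a no-wash calcium kit. Compound was pin-added after a 10 s baseline. Fluorescence was read kinetically at 1 cycle/s for 180 s, with calcium rises flagged as agonism.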
# D1 potentiator = human D1 dopamine receptor positive modulation; HEK293 TREx D1 cells, calcium flux, dopamine EC20 potentiation; hit rate 0.036% among 360,000; P21728; potentiation, % at 10 µM; in the data active = potentiation above about 30%; also: 0% is about no effect
# D3 antag = blocks the human D3 dopamine receptor. D3R cells, DiscoveRx beta-arrestin luminescence, antagonist mode; active compounds read low. max response, negative = inhibition, %. hit rate 2.5% among 360,000; in the data active = max response below about -50%; inconclusive = no clear call, values can overlap the other calls; also: % is scaled to controls: 0 for no effect and ±100 for the full control effect
#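 Cells expressing the human receptor were seeded at 1500 cells/well, incubated overnight at 37 degrees C in 5% CO2, then exposed to library compounds with dopamine controls for 90 minutes at 37 degrees C before luminescent detection.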
# D3 ag = D3 dopamine receptor (human) agonism | P35462 | hit rate 0.58% among 410,000 | AID 652048 | max activation, % | D3R DiscoveRx beta-arrestin cells, luminescence, 90 min; in the data active = max activation above about 30%; also: 0% is about no effect
#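 Agonist mode: compounds and dopamine controls were applied to plated cells for 90 min at 37 degrees C after an overnight attachment at 1500 cells/well. Luminescent read-out followed 30 - 60 minutes at room temperature with DiscoveRx detection reagent.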
# The depositor's hits bear a star; ? = inconclusive; · = not tested or not shown. Most compounds without a hit are left out; they make up all but 6% or so of the library.
SMILES,BCR signal inh,D1 antag,D1 ag,D1 potentiator,D3 antag,D3 ag
CCc1ccc(S(=O)(=O)Nc2cccc(-c3ccc(N4CCOCC4)nn3)c2)cc1,·,13,9,3,·,6
Cc1ccc2cc(CCNC(=O)c3cccs3)c(=O)[nH]c2c1C,?,-31*,-3,-4,-19,6
CCc1ccc(NC(=O)c2ccc(CN3CC(=O)N4CCCCC4C3=O)cc2)cc1 (stereo not given),·,6,-1,-1,·,-5
COc1ccc(C)cc1NC(=O)CN1c2ccccc2S(=O)(=O)c2ccccc21,·,-1,10,-6,·,-13
CCc1ccc(OCc2nc(-c3ccc(OC)c(OC)c3)no2)c(Br)c1,·,-11,25,-1,·,3
CN(C)CCN1CCN(C2CN(Cc3cn(Cc4ccccc4C(F)(F)F)nn3)S(=O)(=O)C2)CC1 (stereo not given),·,·,·,·,10,5
O=C(Nc1ccc([N+](=O)[O-])cc1)c1ccccc1,?,-3,15,-5,7,-14
O=C(CN1C(=O)c2ccccc2S1(=O)=O)NC1CC2CCC1C2 (stereo not given),?,-73*,0,·,0,0
c1ccc(N2CCN(c3cnccn3)CC2)nc1,5%,-41*,-1,4,4,-1
Cc1ccc(-c2nc(N)sc2CC(=O)OCC(=O)NC2CCCC(C)C2C)cc1 (stereo not given),13%,-41*,3,-12,5,12
O=C(NCc1ccccc1)C1CCN(S(=O)(=O)c2cccc3cccnc23)CC1,8%,2,-1,0,14,1
CC(C)(C)C(=O)C(Cc1ccccc1Cl)n1cncn1 (stereo not given),?,-5,2,-1,16,3
COc1cc(/C=N/NC(=O)c2ccc(-c3ccccc3)cc2)cc(OC)c1OC,0%,-14,3,-1,5,1
COc1ccc(CNCCS(=O)(=O)NC2CCCCC2)cc1,·,·,·,·,-53*,-44
O=C(NCC1CCCO1)c1c(O)c2cccc3c2n(c1=O)CC3 (stereo not given),-11%,1,1,7,?,-16
O=C(c1ccc(OC2CCN(CCc3ccccc3)CC2)cc1)N1CCC(CO)CC1,?,-44*,14,-14,-6,2
Cc1c(-c2cccc(NC(=O)c3ccc(F)c(F)c3)c2)nc2ncccn12,·,-36*,0,-2,·,-19
O=C(CN1CCCc2ccccc21)N1CCc2ccccc21,-11%,18,0,-2,-1,-13
CCN(CC)CCNC(=O)c1ccc(NC(=O)c2cccc(S(=O)(=O)N3CCc4ccccc43)c2)cc1,-8%,-5,4,-4,-23,-22
CN1C[C@@H]2[C@@H]3C(=O)N(Cc4ccccc4)C(=O)[C@@H]3[C@](C)(C1=O)N2C(=O)c1ccc(F)cc1,·,·,·,·,21,22
CN1CCN(Cc2c(O)ccc3occ(C(=O)c4ccccc4)c23)CC1,?,-77*,15,-11,0,1
COc1cccc(C2=CC(c3ccc(OC)c(OC)c3OC)n3ncnc3N2)c1 (stereo not given),?,-1,-1,-3,·,-13
CC(Oc1ccc(Cl)cc1Cl)C(=O)Nc1ccc(N2CCN(C)CC2)cc1 (stereo not given),0%,-60*,10,-16,0,-2
CC(=O)c1ccc(NC(=O)CN2C(=O)CCc3cc(S(=O)(=O)N4CCC(C)CC4)ccc32)cc1,·,4,7,-1,·,2
CCn1nc(C(=O)Nc2ccc(Cl)c(S(=O)(=O)N3CCOCC3)c2)c2ccccc2c1=O,-10%,-37*,4,-4,0,-13
SMILES,BCR signal inh,D1 antag,D1 ag,D1 potentiator,D3 antag,D3 ag
COc1ccc(CCN(C)C2CCCN(S(C)(=O)=O)C2)cc1OC (stereo not given),0%,7,3,-3,111,0
Nc1cccc2c1C(=O)N(C(=O)/C=C/c1cccc(Br)c1)C2=O,?,2,5,-3,-11,17
O=C(Nc1ccccc1N1CCN(C(=O)c2ccccc2)CC1)c1ccccc1Cl,6%,-45*,2,-6,17,1
COc1ccccc1CCNC(=O)CCc1c(C)c2cc3c(C)coc3c(C)c2oc1=O,·,7,1,-2,·,-17
Cc1cc2c(OCC(O)CNC3CCCCC3)cccc2[nH]1 (stereo not given),1%,-8,3,0,-59*,-29
O=C(Cn1nc(-c2ccccc2)ccc1=O)NCc1ccc2c(c1)OCO2,-1%,-5,-1,33*,6,7
O=C(CC(c1ccccc1)c1cc(Br)ccc1O)NCC1(c2ccccc2)CCCC1 (stereo not given),·,-26,3,-5,·,30*
Fc1ccc(-c2noc3ncnc(Nc4ccc(F)cc4F)c23)cc1,?,6,1,-3,·,9
CC(C)(C#CC(O)(c1ccccc1)c1ccccc1)N1CCCC1,-11%,-71*,7,-4,-11,3
Cc1ccccc1CN1CCN(CC2CC2)CC1CCO (stereo not given),6%,1,-4,-2,-82*,-6
CS(=O)(=O)N1CCN(C/C=C/c2ccccc2)CC1,22%,-4,2,-8,-7,3
O=C(O)c1ccc2c(c1)C(=O)N(C(Cc1ccccc1)C(=O)O)C2=O (stereo not given),-1%,25,1,-3,-16,-9
COc1ccc(CNC(=O)C(C)n2c(=O)cc(C)c3c(C)nn(-c4ccccc4)c32)cc1 (stereo not given),·,-54*,-1,-6,·,8
COc1ccc(OC)c(Nc2c3c(nc4ccccc24)CCC3)c1,16µM*,-20,2,-5,-11,-11
O=C(/C=C/[C@H]1O[C@@H](n2cnc3c(NC(=O)c4ccccc4)ncnc32)[C@H](O)[C@@H]1O)NCCCN1CCCC1=O,·,·,·,·,0,-19
CN(C)CCC1Sc2ccccc2Oc2ccccc21 (stereo not given),?,0,28,-6,-64*,0
O=C1NC(c2ccc(Br)cc2)Nc2ccccc21 (stereo not given),6%,-32*,-2,-4,16,-5
CN(CC(=O)Nc1ccc([N+](=O)[O-])cc1Br)Cc1c(F)cccc1Cl,?,-32*,12,1,-23,-14
